Test [1] can be described thus: ATG_TAL_CIS: Attagene CIS-FACTORIAL HepG2 Assay for human TAL Basal Promoter (AID 2282966; active = hit-call score of the fitted dose curve at least 0.9, where 1 is the maximum; inactive = score below 0.9;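 note: background control endpoint measuring basal TAL promoter reporter mRNA not a specific factor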). The settings on record: HepG2 Attagene cis-factorial TAL promoter reporter; actives raise or lower the signal. Put shortly: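 Endogenous transcription-factor activity is sensed in HepG2 cells through transfected cis-promoter reporter constructs. After 24 h dosing, reporter transcripts are quantified by RT-PCR and capillary electrophoresis. Gain or loss of signal is fitted relative to DMSO.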

Test [2] in a line: ATG_TGFb_CIS: Attagene CIS-FACTORIAL HepG2 Assay for human Transforming Growth Factor (TGF) (AID 2282967; active = hit-call score of the fitted dose curve at least 0.9, where 1 is the maximum; inactive = score below 0.9). The settings on record: HepG2 Attagene CIS TGFb reporter, mRNA transcription; actives raise or lower the signal. A digest of the protocol: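 Liver HepG2 line, cis-factorial reporter panel, 24 h dosing. Quantitation: RT-PCR products labeled with 6-FAM, cut with HpaI, resolved by capillary electrophoresis; DMSO-referenced bidirectional analysis.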

The nature of test [3]: ATG_VDRE_CIS: Attagene CIS-FACTORIAL HepG2 Assay for human Vitamin D Receptor Element (VDRE) (AID 2282968; active = hit-call score of the fitted dose curve at least 0.9, where 1 is the maximum; inactive = score below 0.9). The settings on record: HepG2 VDRE cis-reporter transcription, actives raise or lower the signal. A digest of the protocol: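 Transfected HepG2 reporter cells, chemical treatment 24 h. RNA isolated, cDNA amplified with reporter-specific primers, products analysed by capillary electrophoresis. Endpoint fitted in both directions versus DMSO.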

For test [4], the target named is Nuclear receptor subfamily 1 group I member 3 (Homo sapiens) (UniProt Q14994). Description: ATG_CAR_TRANS: Attagene TRANS-FACTORIAL HepG2 Assay for human Constitutive Androstane Receptor (CAR) (AID 2282969).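 Note: activators raise reporter mRNA above DMSO so AC50 marks induction.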 The settings on record: HepG2 Attagene TRANS-FACTORIAL CAR reporter. A digest of the protocol:
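Steps: transient transfection of HepG2 with multiple GAL4-UAS reporter units; 24 h compound incubation; RNA isolation, RT-PCR, 6-FAM primer extension, HpaI digest; capillary electrophoresis. Gain-of-signal relative to DMSO negative control.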

Test [5] addresses Estrogen receptor (Homo sapiens) (UniProt P03372). Description: ATG_ERa_TRANS: Attagene TRANS-FACTORIAL HepG2 Assay for human Estrogen Receptor alpha (ERa) (AID 2282970). The settings on record: HepG2 Attagene TRANS ERa GAL4 reporter, mRNA. A digest of the protocol: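 Transfected HepG2 cells carrying GAL4-UAS-driven reporter units were dosed for 24 hours. Total RNA was reverse-transcribed, reporter sequences PCR-amplified, FAM-labelled, HpaI-digested and resolved by capillary electrophoresis. Increases over DMSO control defined activity.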

Test [6] addresses X-box-binding protein 1 (Homo sapiens) (UniProt P17861). Description: ATG_Xbp1_CIS: Attagene CIS-FACTORIAL HepG2 Assay for human X-box Binding Protein 1 (XBP1) (AID 2282972; active = hit-call score of the fitted dose curve at least 0.9, where 1 is the maximum; inactive = score below 0.9). The settings on record: HepG2 XBP1 cis-element reporter, Attagene multiplex; actives raise or lower the signal. A digest of the protocol: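 Human hepatoma HepG2, cis-element reporter system, 24 h treatment; mRNA quantified by RT-PCR/CE fluorescence; fit relative to DMSO.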

The nature of test [7]: ATG_M_19_TRANS: Attagene TRANS-FACTORIAL HepG2 Assay for M19 Transcription Factor (Internal Marker) (AID 2282974). The settings on record: HepG2 Attagene TRANS-FACTORIAL M19 internal marker reporter. A digest of the protocol:
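Cells: human HepG2, transiently transfected with multiplexed reporter transcription units. Exposure: 24 h. Detection: RT-PCR of reporter mRNA with capillary electrophoresis. Analysis: gain-of-signal vs DMSO.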

Test [8] is described as follows: ATG_GAL4_TRANS: Attagene TRANS-FACTORIAL HepG2 Assay for GAL4 (Internal Marker) (AID 2282976). The settings on record: HepG2 Attagene TRANS GAL4 internal marker reporter. A digest of the protocol: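 Fluorescence from capillary electrophoresis of labelled RT-PCR products quantifies reporter mRNA induction after 24 h dosing of HepG2 cells carrying transfected GAL4-UAS reporter transcription units. Vehicle DMSO serves as baseline.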

The target in test [9] is Glucocorticoid receptor (Homo sapiens) (UniProt P04150). Description: ATG_GR_TRANS: Attagene TRANS-FACTORIAL HepG2 Assay for human Glucocorticoid Receptor (GR) (AID 2282978).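 Note: activators score as hits since higher reporter transcript over DMSO is fitted.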 The settings on record: HepG2 Attagene TRANS GR reporter, mRNA transcription. Put shortly:
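In this trans-factorial format, exogenous NR-GAL4 chimeric proteins in transfected HepG2 cells regulate GAL4-UAS reporter transcription. After 24 h treatment, reporter mRNA induction relative to DMSO is read by RT-PCR and capillary electrophoresis.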

In test [10] the target is Bile acid receptor (Homo sapiens) (UniProt Q96RI1). The experiment in a line: ATG_FXR_TRANS: Attagene TRANS-FACTORIAL HepG2 Assay for Farnesoid X Receptor (FXR) (AID 2282979).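 Note: hits raise reporter mRNA above DMSO so AC50 marks FXR activation.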 The settings on record: HepG2 Attagene TRANS FXR-GAL4 reporter transcription. Put shortly:
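Chimeric FXR-GAL4 activity in transiently transfected human HepG2 liver cells is scored as induction of reporter mRNA after 24 h of dosing. Detection uses RT-PCR with fluorescent labelling and capillary electrophoresis, with DMSO serving as baseline.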

Test [11] deals with Oxysterols receptor LXR-beta (Homo sapiens) (UniProt P55055). The experiment in a line: ATG_LXRb_TRANS: Attagene TRANS-FACTORIAL HepG2 Assay for human Liver X Receptor beta (LXRb) (AID 2282981). The settings on record: HepG2 Attagene TRANS GAL4-LXRb reporter, mRNA. A digest of the protocol: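 Liver-derived HepG2 cells transfected with Gal4-responsive reporters were dosed for 24 h. Activation was scored as rise in reporter mRNA, by RT-PCR and capillary electrophoresis, above DMSO baseline.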
Sequence of Oxysterols receptor LXR-beta (Homo sapiens) (P55055 whole entry, looked up, the tested form may be a part): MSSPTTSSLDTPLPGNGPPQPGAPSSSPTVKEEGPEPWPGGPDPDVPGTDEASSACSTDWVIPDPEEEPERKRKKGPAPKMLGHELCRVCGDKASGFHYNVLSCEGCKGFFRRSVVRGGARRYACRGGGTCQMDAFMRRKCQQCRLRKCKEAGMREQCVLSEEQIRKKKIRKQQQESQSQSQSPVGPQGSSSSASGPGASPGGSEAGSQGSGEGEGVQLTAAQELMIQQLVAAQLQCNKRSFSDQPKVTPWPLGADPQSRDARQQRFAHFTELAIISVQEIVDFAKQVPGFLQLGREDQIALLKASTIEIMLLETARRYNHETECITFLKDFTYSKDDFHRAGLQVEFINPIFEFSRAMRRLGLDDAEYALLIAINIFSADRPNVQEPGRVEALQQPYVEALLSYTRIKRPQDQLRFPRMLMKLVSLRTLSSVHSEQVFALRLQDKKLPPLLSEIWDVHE

The target of test [12] is Hepatocyte nuclear factor 4-alpha (Homo sapiens) (UniProt P41235). Description: ATG_HNF4a_TRANS: Attagene TRANS-FACTORIAL HepG2 Assay for human Hepatocyte Nuclear Factor 4 alpha (HNF4a) (AID 2282982). The settings on record: HepG2 HNF4a transactivation reporter, mRNA readout. A digest of the protocol: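 Using HepG2 liver cells transfected with GAL4-UAS reporter units, chemical-induced mRNA increases were assessed after 24 hours. Fluorescent RT-PCR fragments were separated by capillary electrophoresis and compared with DMSO negative controls.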
Sequence of Hepatocyte nuclear factor 4-alpha (Homo sapiens) (P41235 whole entry, looked up, the tested form may be a part): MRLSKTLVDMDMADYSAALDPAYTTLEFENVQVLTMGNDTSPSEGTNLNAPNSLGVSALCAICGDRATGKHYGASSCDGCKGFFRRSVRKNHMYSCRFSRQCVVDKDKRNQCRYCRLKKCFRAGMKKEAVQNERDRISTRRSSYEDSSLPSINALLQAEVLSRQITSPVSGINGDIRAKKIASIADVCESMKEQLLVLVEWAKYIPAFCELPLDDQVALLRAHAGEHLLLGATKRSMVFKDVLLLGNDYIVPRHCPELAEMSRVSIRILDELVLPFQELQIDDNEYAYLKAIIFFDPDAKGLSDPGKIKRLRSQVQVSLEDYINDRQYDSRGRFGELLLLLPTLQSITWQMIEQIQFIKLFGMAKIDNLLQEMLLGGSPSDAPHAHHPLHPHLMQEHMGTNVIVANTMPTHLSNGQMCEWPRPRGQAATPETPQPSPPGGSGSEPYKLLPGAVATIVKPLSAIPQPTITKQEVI

The nature of test [13]: ATG_M_06_TRANS: Attagene TRANS-FACTORIAL HepG2 Assay for M06 Transcription Factor (Internal Marker) (AID 2282983).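 Note: reporter transcript level by RT-PCR then capillary electrophoresis fluorescence.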 The settings on record: HepG2 Attagene TRANS M06 internal marker reporter. Put shortly: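 Human liver HepG2 cells bearing transiently transfected chimeric NR-GAL4 reporter units were treated with chemicals for 24 h. Total RNA was reverse-transcribed, reporter sequences amplified and labelled, then quantified by capillary electrophoresis. Activity was fitted upward relative to DMSO.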

The target in test [14] is Nuclear receptor subfamily 4 group A member 2 (Homo sapiens) (UniProt P43354). The experiment in a line: ATG_NURR1_TRANS: Attagene TRANS-FACTORIAL HepG2 Assay for human Nuclear Receptor Related Protein 1 (NURR1) (AID 2282985). The settings on record: HepG2 Attagene TRANS reporter, mRNA readout. Put shortly: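 Chimeric NR-Gal4 proteins were expressed in human HepG2 cells bearing GAL4-UAS reporter units, and induced reporter mRNA was quantified 24 h post-dosing by RT-PCR and capillary electrophoresis.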

Test [15] concerns the target Transcriptional activator Myb (Homo sapiens) (UniProt P10242). The experiment in a line: ATG_Myb_CIS: Attagene CIS-FACTORIAL HepG2 Assay for human Myeloblastosis (Myb) Proto-Oncogene Transcription Factor (AID 2282986; active = hit-call score of the fitted dose curve at least 0.9, where 1 is the maximum; inactive = score below 0.9). The settings on record: HepG2 Attagene CIS-FACTORIAL Myb reporter transcription; actives raise or lower the signal. Put shortly: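 Steps: transfect HepG2 with cis-regulated reporter units; dose with chemical for 24 h; isolate RNA, reverse-transcribe, PCR-amplify and FAM-label reporter sequences; digest with HpaI; resolve by capillary electrophoresis. Activity fitted in both directions relative to DMSO.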

For test [16], the target named is Nuclear respiratory factor 1 (Homo sapiens) (UniProt Q16656). The experiment in a line: ATG_NRF1_CIS: Attagene CIS-FACTORIAL HepG2 Assay for human Nuclear Respiratory Factor 1 (NRF1) Orphan Gene (AID 2282987; active = hit-call score of the fitted dose curve at least 0.9, where 1 is the maximum; inactive = score below 0.9). The settings on record: HepG2 NRF1 cis-element reporter, Attagene multiplex; actives raise or lower the signal. Put shortly: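 Fluorescence intensity of labelled reporter cDNA fragments, resolved by capillary electrophoresis, served as readout for NRF1 cis-element activity. Transiently transfected HepG2 cells were dosed for 24 hours; activity in either direction was fitted against DMSO negative control.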
Sequence of Nuclear respiratory factor 1 (Homo sapiens) (Q16656 whole entry, looked up, the tested form may be a part): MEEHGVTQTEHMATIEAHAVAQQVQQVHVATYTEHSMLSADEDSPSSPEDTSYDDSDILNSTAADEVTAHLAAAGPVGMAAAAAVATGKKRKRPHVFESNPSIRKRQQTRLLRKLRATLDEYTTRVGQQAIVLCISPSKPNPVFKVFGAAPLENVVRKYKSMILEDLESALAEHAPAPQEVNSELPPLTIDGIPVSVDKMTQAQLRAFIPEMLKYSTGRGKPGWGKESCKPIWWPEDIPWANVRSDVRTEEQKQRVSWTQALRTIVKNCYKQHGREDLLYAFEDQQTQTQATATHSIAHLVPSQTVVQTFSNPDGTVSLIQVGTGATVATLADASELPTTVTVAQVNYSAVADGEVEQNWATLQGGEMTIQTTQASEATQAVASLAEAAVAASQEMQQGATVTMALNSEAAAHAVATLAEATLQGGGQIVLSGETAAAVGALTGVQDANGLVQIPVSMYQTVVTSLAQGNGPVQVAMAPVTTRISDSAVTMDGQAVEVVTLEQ

Test [17] deals with Estrogen-related receptor gamma (Homo sapiens) (UniProt P62508). Description: ATG_ERRg_TRANS: Attagene TRANS-FACTORIAL HepG2 Assay for human Estrogen-Related Receptor gamma (ERRg) (AID 2282977).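 Note: hits increase reporter signal over DMSO so potencies reflect activators.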 The settings on record: HepG2 Attagene TRANS reporter, ERRg transactivation. Put shortly: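 Readout: fluorescent reporter-mRNA fragments resolved by capillary electrophoresis after RT-PCR and HpaI cut. Cells: transiently transfected HepG2 carrying GAL4-UAS reporters driven by exogenous NR-Gal4 chimeras, dosed 24 h. Activity fitted upward relative to DMSO baseline.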

In test [18] the target is Oxysterols receptor LXR-alpha (Homo sapiens) (UniProt Q13133). The experiment in a line: ATG_LXRa_TRANS: Attagene TRANS-FACTORIAL HepG2 Assay for human Liver X Receptor alpha (LXRa) (AID 2282980). The settings on record: HepG2 Attagene TRANS reporter, LXRa transactivation. Put shortly: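 Transient HepG2 transfectants, 24 h dosing, RT-PCR/CE mRNA reporter quantitation; gain-of-signal vs DMSO.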
Sequence of Oxysterols receptor LXR-alpha (Homo sapiens) (Q13133 whole entry, looked up): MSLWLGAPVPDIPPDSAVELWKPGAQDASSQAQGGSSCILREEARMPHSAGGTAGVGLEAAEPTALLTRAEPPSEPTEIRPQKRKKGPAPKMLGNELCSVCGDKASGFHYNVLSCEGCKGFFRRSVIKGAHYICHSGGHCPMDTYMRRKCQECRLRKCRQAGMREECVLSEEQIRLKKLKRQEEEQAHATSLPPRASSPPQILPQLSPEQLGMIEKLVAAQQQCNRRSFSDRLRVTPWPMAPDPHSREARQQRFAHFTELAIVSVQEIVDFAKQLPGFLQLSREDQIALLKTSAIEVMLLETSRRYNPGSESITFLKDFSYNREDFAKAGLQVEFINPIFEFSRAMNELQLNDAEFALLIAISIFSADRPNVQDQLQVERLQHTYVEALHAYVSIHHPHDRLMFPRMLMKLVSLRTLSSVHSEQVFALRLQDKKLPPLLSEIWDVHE

Test [19] can be described thus: ATG_M_32_TRANS: Attagene TRANS-FACTORIAL HepG2 Assay for M32 Transcription Factor (Internal Marker) (AID 2282984).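 Note: transcript level of a background control reporter unit measured by RT-PCR and capillary electrophoresis.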 The settings on record: HepG2 Attagene TRANS M32 internal marker reporter. Put shortly: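 Fluorescence-detected mRNA induction, HepG2 liver cells, 24 h after dosing. Multiple GAL4-UAS reporter units introduced by transient transfection; background-control endpoint analysed for gain of signal against DMSO.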

Results filed as inconclusive are left out. The source made the active and inactive calls. Rule for the calls, unless noted: active = hit-call score of the fitted dose curve at least 0.9, where 1 is the maximum; inconclusive = response in the unintended direction; inactive = score below 0.9.

Sequence of X-box-binding protein 1 (Homo sapiens) (P17861 whole entry, looked up): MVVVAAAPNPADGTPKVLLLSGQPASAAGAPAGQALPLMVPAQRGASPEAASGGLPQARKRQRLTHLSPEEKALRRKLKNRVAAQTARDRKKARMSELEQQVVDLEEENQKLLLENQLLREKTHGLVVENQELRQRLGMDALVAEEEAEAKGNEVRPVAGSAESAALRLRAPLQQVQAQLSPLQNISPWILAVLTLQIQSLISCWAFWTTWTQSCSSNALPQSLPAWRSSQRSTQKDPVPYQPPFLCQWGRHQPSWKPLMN
Sequence of Bile acid receptor (Homo sapiens) (Q96RI1 whole entry, looked up, the tested form may be a part): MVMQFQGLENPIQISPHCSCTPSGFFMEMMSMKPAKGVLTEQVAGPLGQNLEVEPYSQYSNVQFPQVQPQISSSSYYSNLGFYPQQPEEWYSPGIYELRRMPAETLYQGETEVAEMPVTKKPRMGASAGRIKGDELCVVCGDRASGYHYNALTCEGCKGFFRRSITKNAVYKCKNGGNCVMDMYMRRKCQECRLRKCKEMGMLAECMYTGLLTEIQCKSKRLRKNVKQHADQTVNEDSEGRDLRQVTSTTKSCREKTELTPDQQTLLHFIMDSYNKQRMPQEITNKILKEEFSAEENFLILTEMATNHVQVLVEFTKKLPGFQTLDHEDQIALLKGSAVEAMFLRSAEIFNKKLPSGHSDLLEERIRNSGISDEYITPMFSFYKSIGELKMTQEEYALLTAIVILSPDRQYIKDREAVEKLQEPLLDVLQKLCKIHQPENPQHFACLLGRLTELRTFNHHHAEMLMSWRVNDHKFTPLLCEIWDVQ
Sequence of Nuclear receptor subfamily 1 group I member 3 (Homo sapiens) (Q14994 whole entry, looked up, the tested form may be a part): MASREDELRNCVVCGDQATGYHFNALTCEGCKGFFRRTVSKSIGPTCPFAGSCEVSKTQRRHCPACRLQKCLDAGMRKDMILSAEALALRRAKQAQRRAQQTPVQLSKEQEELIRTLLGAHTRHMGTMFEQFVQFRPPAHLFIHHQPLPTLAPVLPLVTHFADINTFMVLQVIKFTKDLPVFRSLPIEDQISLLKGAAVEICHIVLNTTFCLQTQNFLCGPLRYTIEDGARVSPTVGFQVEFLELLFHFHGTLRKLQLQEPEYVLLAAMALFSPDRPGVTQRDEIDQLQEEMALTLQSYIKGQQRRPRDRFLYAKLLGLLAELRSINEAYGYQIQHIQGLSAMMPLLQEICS
Sequence of Glucocorticoid receptor (Homo sapiens) (P04150 whole entry, looked up, the tested form may be a part): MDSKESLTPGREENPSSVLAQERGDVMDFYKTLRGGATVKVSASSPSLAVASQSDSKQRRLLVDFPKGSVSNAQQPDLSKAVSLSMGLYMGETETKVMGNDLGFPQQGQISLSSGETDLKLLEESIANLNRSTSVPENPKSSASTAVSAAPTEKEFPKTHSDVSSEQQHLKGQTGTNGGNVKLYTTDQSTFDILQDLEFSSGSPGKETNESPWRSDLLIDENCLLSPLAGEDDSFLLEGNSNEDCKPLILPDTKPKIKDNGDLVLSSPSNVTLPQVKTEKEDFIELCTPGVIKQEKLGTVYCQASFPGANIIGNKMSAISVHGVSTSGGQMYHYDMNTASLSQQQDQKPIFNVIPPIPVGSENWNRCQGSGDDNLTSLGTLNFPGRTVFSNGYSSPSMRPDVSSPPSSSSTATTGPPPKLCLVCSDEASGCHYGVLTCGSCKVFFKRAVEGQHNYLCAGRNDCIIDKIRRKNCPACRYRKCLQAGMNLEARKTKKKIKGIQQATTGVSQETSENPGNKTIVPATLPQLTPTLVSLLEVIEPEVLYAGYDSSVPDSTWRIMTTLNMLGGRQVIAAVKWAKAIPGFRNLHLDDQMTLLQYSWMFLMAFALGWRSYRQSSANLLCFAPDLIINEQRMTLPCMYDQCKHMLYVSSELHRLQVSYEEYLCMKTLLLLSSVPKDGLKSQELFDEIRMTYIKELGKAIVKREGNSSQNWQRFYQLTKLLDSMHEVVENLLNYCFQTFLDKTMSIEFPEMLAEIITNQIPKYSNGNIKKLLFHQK
Sequence of Transcriptional activator Myb (Homo sapiens) (P10242 whole entry, looked up): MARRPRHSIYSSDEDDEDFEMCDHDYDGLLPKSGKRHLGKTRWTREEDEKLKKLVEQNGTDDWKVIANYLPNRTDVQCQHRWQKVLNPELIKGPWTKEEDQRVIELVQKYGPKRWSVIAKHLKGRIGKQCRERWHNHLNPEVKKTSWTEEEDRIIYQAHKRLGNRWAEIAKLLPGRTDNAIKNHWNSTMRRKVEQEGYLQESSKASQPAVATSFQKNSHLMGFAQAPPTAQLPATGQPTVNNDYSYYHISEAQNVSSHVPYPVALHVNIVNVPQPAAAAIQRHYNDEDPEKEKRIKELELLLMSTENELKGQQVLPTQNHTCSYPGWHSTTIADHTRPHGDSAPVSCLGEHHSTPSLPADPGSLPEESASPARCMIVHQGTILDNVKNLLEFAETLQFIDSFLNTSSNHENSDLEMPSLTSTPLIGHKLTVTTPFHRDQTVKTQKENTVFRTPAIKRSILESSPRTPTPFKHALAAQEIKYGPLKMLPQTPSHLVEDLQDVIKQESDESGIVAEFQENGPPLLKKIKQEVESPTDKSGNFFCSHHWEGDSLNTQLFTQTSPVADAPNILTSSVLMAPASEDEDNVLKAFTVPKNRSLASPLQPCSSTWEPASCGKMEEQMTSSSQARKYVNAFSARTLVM
Sequence of Estrogen receptor (Homo sapiens) (P03372 whole entry, looked up, the tested form may be a part): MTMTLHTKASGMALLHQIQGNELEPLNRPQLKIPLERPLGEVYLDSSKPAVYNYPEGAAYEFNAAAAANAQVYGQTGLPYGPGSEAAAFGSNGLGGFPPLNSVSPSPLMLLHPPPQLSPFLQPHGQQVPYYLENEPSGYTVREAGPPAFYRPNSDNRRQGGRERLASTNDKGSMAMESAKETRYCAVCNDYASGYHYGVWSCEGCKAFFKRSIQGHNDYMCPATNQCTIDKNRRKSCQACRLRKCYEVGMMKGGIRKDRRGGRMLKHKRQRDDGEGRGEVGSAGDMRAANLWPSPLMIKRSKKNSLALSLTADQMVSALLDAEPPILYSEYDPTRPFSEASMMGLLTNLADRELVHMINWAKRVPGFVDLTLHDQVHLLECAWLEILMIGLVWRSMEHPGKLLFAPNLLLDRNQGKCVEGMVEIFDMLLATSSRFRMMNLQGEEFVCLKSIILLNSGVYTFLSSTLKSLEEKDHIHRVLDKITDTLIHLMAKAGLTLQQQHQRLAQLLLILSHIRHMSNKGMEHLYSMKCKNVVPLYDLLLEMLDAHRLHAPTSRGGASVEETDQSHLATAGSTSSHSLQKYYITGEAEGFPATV

Regarding `CC(C)(C)C1CCCCC1O` (stereo unspecified), the outcome in test [1], in test [2], in test [3], in [4], in [5] and in test [6] was inactive. Besides, the result in test [7], in test [8], in [9], in [10], in test [11] and in test [12] was inactive. The compound was called inactive in [13], in test [14], in [15] and in test [16].

As for `Cc1ccc2ccc3ccc(C)cc3c2c1`, the outcome in [1], in test [2], in test [3], in test [4], in [6] and in test [17] was inactive. The outcome in test [9], in test [10], in test [11], in [12], in test [13] and in test [15] was inactive. For the same compound, the compound was called inactive in [16]. Besides, the half-maximal activity concentration (AC50) in test [5] is 7.58 µM (active).

With `O=C(Nc1ccc(Cl)c(Cl)c1)c1cc(Cl)cc(Cl)c1O`, the result in test [1], in test [2], in [4], in test [17], in test [9] and in test [18] was inactive. The outcome in [11], in [12], in [13], in test [19], in [15] and in test [16] was inactive. Moreover, the half-maximal activity concentration (AC50) in test [3] was 2.27 µM (active); in [5] it was 6.62 µM (active); in test [6] it was 1.72 µM (active); in test [10] it was 3.82 µM (active).

On to `Cc1ccc(C(=O)c2ccccc2)cc1`, for which the call in [1], in test [2], in test [3], in test [4], in test [6] and in test [7] was inactive. The call in [8], in test [10], in test [12], in [19], in [14] and in test [15] was inactive. Also, in test [16], the outcome was inactive. Also, the AC50 in test [5] is 27.8 µM (active).

`NNc1nc(-c2ccc([N+](=O)[O-])cc2)cs1`: the outcome in test [1], in [2], in test [3], in [4], in test [5] and in [6] was inactive. For the same compound, the outcome in [7], in test [17], in test [10], in test [18], in test [11] and in test [12] was inactive. For the same compound, the call in [13], in test [15] and in test [16] was inactive.

Take `CCO[Si](CCC1CCC2OC2C1)(OCC)OCC` (stereo unspecified): the result in test [1], in [2], in test [3], in test [4], in test [5] and in test [7] was inactive. Besides, the call in test [8], in test [17], in test [9], in test [10], in test [18] and in [11] was inactive. The result in [13], in test [19], in test [15] and in test [16] was inactive.

As for `Cc1ccc(C)c(S(=O)(=O)O)c1`, the compound was called inactive in test [1], in test [2], in test [3], in test [4], in test [8] and in [18]. The outcome in test [13], in [19], in test [15] and in test [16] was inactive.

The AC50 is the concentration at which the activity in the assay is half-maximal.

The values above are taken from PubChem BioAssay (EPA / NIEHS).
